Data published in PubChem BioAssay (NCI).
Values joined by “and” are separate entries in the source; they are usually repeats but may differ in a detail not shown here. Equal values may be shown once. Compounds without any hit were thinned out: in the full panel of roughly 83,000, 20% have a hit.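 Method: cells in 96-well plates; compound added at one concentration; 48 h incubation; percent growth measured; values under 10 scored active.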 A structure can be active in one record and inactive in another. Active and inactive are the calls of the source.

Assays:
Test in all cases: NCI-60 one-dose screen, 48 h (100 = growth as untreated, 0 = no growth, -100 = all killed)
Settings in all cases: 10 µM unless noted
NCI-H23 lung = system: NCI-H23 lung
NCI-H226 lung = system: NCI-H226 lung
NCI-H322M lung = system: NCI-H322M lung
HOP-62 NSCLC = system: HOP-62 NSCLC
NCI-H460 lung = system: NCI-H460 lung
HOP-92 NSCLC = system: HOP-92 NSCLC
NCI-H522 lung = system: NCI-H522 lung
A549/ATCC NSCLC = system: A549/ATCC NSCLC
786-0 renal = system: 786-0 renal
COLO 205 colon = system: COLO 205 colon
DU-145 prostate = system: DU-145 prostate
K-562 leukemia = system: K-562 leukemia
MALME-3M melanoma = system: MALME-3M melanoma
MDA-MB-231 breast = system: MDA-MB-231 breast
RXF 393 renal = system: RXF 393 renal
SF-268 CNS = system: SF-268 CNS
SF-295 CNS = system: SF-295 CNS
SF-539 CNS = system: SF-539 CNS
UACC-257 melanoma = system: UACC-257 melanoma
M14 melanoma = system: M14 melanoma

Row | SMILES | growth (NCI-H23 lung) | growth (NCI-H226 lung) | growth (NCI-H322M lung) | growth (HOP-62 NSCLC) | growth (NCI-H460 lung) | growth (HOP-92 NSCLC) | growth (NCI-H522 lung) | growth (A549/ATCC NSCLC) | growth (786-0 renal) | growth (COLO 205 colon) | growth (DU-145 prostate) | growth (K-562 leukemia) | growth (MALME-3M melanoma) | growth (MDA-MB-231 breast) | growth (RXF 393 renal) | growth (SF-268 CNS) | growth (SF-295 CNS) | growth (SF-539 CNS) | growth (UACC-257 melanoma) | growth (M14 melanoma)
1 | CC(=O)c1ccccc1O | 103% (inactive) and 97.7% (inactive) | 102% (inactive) and 81.7% (inactive) and 104% (inactive) | 98.4% (inactive) and 89.7% (inactive) and 98.2% (inactive) | 101% (inactive) and 87.7% (inactive) and 103% (inactive) | 105% (inactive) and 107% (inactive) and 103% (inactive) | 83.7% (inactive) and 103% (inactive) | 108% (inactive) and 88.4% (inactive) and 111% (inactive) | 104% (inactive) and 81.9% (inactive) and 96.2% (inactive) | 104% (inactive) and 103% (inactive) and 101% (inactive) | 131% (inactive) and 106% (inactive) and 118% (inactive) | 112% (inactive) and 107% (inactive) and 116% (inactive) | 94.9% (inactive) and 95% (inactive) and 107% (inactive) | 101% (inactive) and 95% (inactive) and 114% (inactive) | 108% (inactive) and 99.3% (inactive) and 110% (inactive) | 101% (inactive) and 117% (inactive) and 129% (inactive) | 108% (inactive) and 99.6% (inactive) and 113% (inactive) | 108% (inactive) and 101% (inactive) and 105% (inactive) | 95.3% (inactive) and 103% (inactive) and 141% (inactive) | 109% (inactive) and 89.4% (inactive) and 96.1% (inactive) | 104% (inactive) and 98.3% (inactive) and 100% (inactive)
2 | COC(=O)c1nc(N)nc(C(=O)OC)c1C(=O)c1ccc(OC)cc1 | 98.5% (inactive) and 58% (inactive) | 101% (inactive) and 74.8% (inactive) | 105% (inactive) and 88.1% (inactive) | 115% (inactive) and 62.3% (inactive) | 121% (inactive) and 55% (inactive) | 106% (inactive) and 63.4% (inactive) | 100% (inactive) and 55.7% (inactive) | 102% (inactive) and 53.6% (inactive) | 124% (inactive) and 72.4% (inactive) | 109% (inactive) and 75.8% (inactive) | 97.2% (inactive) and 48.2% (inactive) | 102% (inactive) and 52% (inactive) | 100% (inactive) and 50.4% (inactive) | 107% (inactive) and 53.8% (inactive) | 103% (inactive) and 9.98% (active) | 97.9% (inactive) and 92.8% (inactive) | 108% (inactive) and 102% (inactive) | 97.4% (inactive) and 59.8% (inactive) | 100% (inactive) and 86.7% (inactive) | 108% (inactive) and 48.5% (inactive)
3 | COc1ccc(/C(C#N)=C/c2ccccn2)cc1 | 98% (inactive) and 102% (inactive) | 95.9% (inactive) and 128% (inactive) | 108% (inactive) and 110% (inactive) | 112% (inactive) and 109% (inactive) | 105% (inactive) and 103% (inactive) | 99.8% (inactive) | 98.1% (inactive) and 103% (inactive) | 101% (inactive) and 103% (inactive) | 96.7% (inactive) and 73.8% (inactive) | 112% (inactive) and 173% (inactive) | 107% (inactive) and 120% (inactive) | 101% (inactive) and 85.6% (inactive) | 129% (inactive) and 134% (inactive) | 107% (inactive) and 127% (inactive) | 99% (inactive) and 96.4% (inactive) | 99.1% (inactive) and 122% (inactive) | 102% (inactive) and 134% (inactive) | 108% (inactive) and 106% (inactive) | 110% (inactive) and 112% (inactive) | 109% (inactive) and 111% (inactive)
4 | CCN1CCN(CCNc2nccc(-c3c(-c4cccc(O)c4)nc4sccn34)n2)S1(=O)=O | 87.1% (inactive) and 88.3% (inactive) | 98.9% (inactive) and 99.1% (inactive) | 66% (inactive) and 68.3% (inactive) | 120% (inactive) and 92.2% (inactive) | 52.7% (inactive) and 47.9% (inactive) | 32.2% (inactive) | 67% (inactive) and 63.1% (inactive) | 86% (inactive) and 70.1% (inactive) | 94.2% (inactive) and 64.3% (inactive) | 24.5% (inactive) and 28.1% (inactive) | 67.1% (inactive) and 55.1% (inactive) | 69.6% (inactive) and 62.7% (inactive) | -11.1% (active) and -23.5% (active) | 64.7% (inactive) and 68.3% (inactive) | 42.8% (inactive) and 61.8% (inactive) | 86.2% (inactive) | 93.3% (inactive) and 98.9% (inactive) | 89.7% (inactive) and 87.3% (inactive) | 1.33% (active) and -7.98% (active) | 5.92% (active) and 8.15% (active)
5 | Nc1cc(-c2cccc(OC(F)(F)F)c2)nc2ccc(N3CCCC3)cc12 | 43.5% (inactive) and 40.1% (inactive) and 38.5% (inactive) | 40.2% (inactive) and 48.3% (inactive) and 33.8% (inactive) | 49.5% (inactive) and 51.3% (inactive) and 39% (inactive) | 57.1% (inactive) and 66.1% (inactive) and 15.6% (inactive) | 7.01% (active) and 7.24% (active) and 3.29% (active) | -0.264% (active) and 3.71% (active) and -3.62% (active) | -13.4% (active) and 4.49% (active) and -38.1% (active) | 15.1% (inactive) and 18.4% (inactive) and 13.8% (inactive) | 9.51% (active) and 22.1% (inactive) and 16.1% (inactive) | -58.4% (active) and -35.8% (active) and -80.6% (active) | 14.4% (inactive) and 16.2% (inactive) and 5.85% (active) | -12.9% (active) and 4.92% (active) and 3.73% (active) | -28.6% (active) and 51.7% (inactive) and 24.8% (inactive) | 5.28% (active) and 18.1% (inactive) and 29.3% (inactive) | 7.48% (active) and 12.1% (inactive) and 20.7% (inactive) | 26.1% (inactive) and 28.4% (inactive) and 27.6% (inactive) | 5.27% (active) and 16.2% (inactive) and 9.05% (active) | -39.9% (active) and -21.2% (active) and -28.5% (active) | -42.2% (active) and 74.8% (inactive) and 48.9% (inactive) | -72.1% (active) and 1.77% (active) and -1.96% (active)
6 | NC(=S)N/N=C(\c1ccc(Br)cc1)C1CC1 | 94.2% (inactive) and 87.9% (inactive) | 96.7% (inactive) and 87.6% (inactive) | 101% (inactive) and 83.7% (inactive) | 96.4% (inactive) and 87% (inactive) | 104% (inactive) and 102% (inactive) | 83.2% (inactive) and 92.7% (inactive) | 98.9% (inactive) | 103% (inactive) | 113% (inactive) and 106% (inactive) | 98.4% (inactive) and 94.5% (inactive) | 96.8% (inactive) and 107% (inactive) | 38% (inactive) and 43.1% (inactive) | 84.3% (inactive) | 67.2% (inactive) | 122% (inactive) and 98.1% (inactive) | 97.2% (inactive) and 103% (inactive) | 93.5% (inactive) and 81.8% (inactive) | 99% (inactive) and 100% (inactive) | 63.1% (inactive) | 88% (inactive) and 84.1% (inactive)
7 | CNC(=O)c1ccc(C)c(-n2c(C)cc(OCc3ccc(F)cc3F)c(Br)c2=O)c1 | 66% (inactive) and 74.1% (inactive) | 67.2% (inactive) and 64.6% (inactive) | 86.3% (inactive) and 92.8% (inactive) | 69.8% (inactive) and 89% (inactive) | 80.3% (inactive) and 97.2% (inactive) | 64.3% (inactive) and 90.9% (inactive) | 52.3% (inactive) and 47.1% (inactive) | 63.4% (inactive) and 63.2% (inactive) | 85.9% (inactive) and 84.2% (inactive) | 61% (inactive) and 91.8% (inactive) | 91.6% (inactive) and 95.9% (inactive) | 43% (inactive) and 80.7% (inactive) | 98.9% (inactive) and 95.9% (inactive) | 88.8% (inactive) and 93.1% (inactive) | 87.7% (inactive) | 81.6% (inactive) and 84.2% (inactive) | 68.9% (inactive) and 78.3% (inactive) | 89.5% (inactive) and 88.2% (inactive) | 70.5% (inactive) | 76.6% (inactive) and 98.4% (inactive)
